A selection: hits, their analogues and other compounds. The true share with any hit is near 3.6%.
Hsp90 Hop PPI = changes Hsp90-Hop TPR2A binding signal, up or down; Potency, µM (titrated, usually from 57 µM); 71,000 tested, 0.44% active; AID 595; AlphaScreen TPR2A-His6 binding biotin-Hsp90 C-terminal peptide; active = well fitted curve in either direction with a large enough effect; inconclusive = small, poorly fitted or top-dose-only effect, or another doubt
ALOX15 inhib = blocks human 15-lipoxygenase activity | P16050 | purified 15hLO-1, xylenol orange hydroperoxide absorbance | Potency, µM (doses to about 57.1 µM), hits mostly inhibitors | 74,000 tested, 1.4% active | AID 887; note: nearly all actives have a fitted effect of over 55% in size
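Hydroperoxide formed from arachidonic acid (50 uM) by purified human 15hLO-1 (40 nM) oxidizes ferrous iron, and the ferric-xylenol orange complex is read at 573 versus 405 nm. Compounds were preincubated 15 min; reaction ran 6 min at room temperature.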
IkB signaling = inhibitors of IkB signaling in ABC-DLBCL cells; ABC-DLBCL IkBa-CBG/CBR dual luciferase ratio, 4 h; response scale: scaled: untreated 0%, proteasome inhibitor 100%; Potency, µM (highest dose often 57.1 µM); 110,000 tested, 0.04% active; active = well fitted curve in the direction sought with a large enough effect in the signal ratio, not every such curve was filed as active; inconclusive = small, poorly fitted or top-dose-only effect, or a change in a side signal; the % refers to the signal ratio;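 note: the direction sought is a rising ratio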
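In this assay, an IκBα–CBG68 fusion accumulates when IKK-driven degradation is blocked; native CBR normalizes for cell number. OCI-Ly3 cells were treated 4 h with compound and doxycycline, then green and red light read after Chroma-Glo addition.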
CRE-bla Fsk = modulators of forskolin-stimulated CRE signaling in CHO cells. Potency, µM (titrated, usually from 38.2 µM), usual class: activators. AID 662. CHO CRE-bla reporter (cAMP response element driving beta-lactamase), forskolin EC10, beta-lactamase ratio. 71,000 tested, 2.5% active; active = well fitted activation curve with a large enough effect in the signal ratio, with a control signal flat, not every such curve was filed as active; inconclusive = small, poorly fitted or top-dose-only effect, or effect the other way, or a change in a side signal; the % refers to the signal ratio
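CRE-bla CHO reporter cells treated with compound titration plus EC10 NKH 477 (water-soluble forskolin), incubated 3 h at 37 °C; CCF4 loading 2 h at room temperature, 460/530 nm emission ratio read, AC50 values derived for positive or negative modulators.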
Tau fil binding = binds recombinant human tau filaments; recombinant tau filaments, thioflavin S fluorescence, 15 h; filaments grown with octadecylsulfate alongside compound; AID 596; P10636; Potency, µM (series often up to 57.1 µM); 71,000 tested, 2% active;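 note: actives lower thioflavin S fluorescence by blocking filaments or displacing dye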
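Quantitative HTS: thioflavine S signal from ODS-induced tau filaments, excited at 450 nm, emission 510 nm. Conditions: 1 uM tau, 30 uM ODS, 15 h at 37 C, pH 7.4.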
Hsp90-TPR2A inh = confirmation and counter-screen of Hsp90 TPR2A co-chaperone interaction disrupters; shares compounds with Hsp90 Hop PPI; 45 tested, 100% active; AlphaScreen TPR2A-His6 / biotin-Hsp90 peptide binding; activity, negative = inhibition, % at 40 µM or 46 µM, hits read low; AID 632;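 active = compound lowering the Hsp90 and TPR2A binding signal, whether or not the linker counterscreen also flagged it as an artifact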
A number is an active result; – = inactive; ? = inconclusive; · = not tested or not shown; + = active, no number; [ ] = another dose, or the depositor's remark. Unless noted, calls come from the whole dose curve; as a rule, active = well fitted curve in the direction sought with a large enough effect; inconclusive = small, poorly fitted or top-dose-only effect, or another doubt; inactive = no such curve, though single readings can be large; an effect the other way counts as inactive or inconclusive.

SMILES	Hsp90 Hop PPI	ALOX15 inhib	IkB signaling	CRE-bla Fsk	Tau fil binding	others
C#CCO	–	–	–	–	–
C[C@H](c1ccccc1)N1CCN([C@@H](C)c2ccccc2)CC1	–[11 µM]	–[11.4 µM]	–[11.4 µM]	–[7.6 µM]	–[11.4 µM]
O=C(O)CN1CCN(CC(=O)O)CC(=O)[O][Hg][O]C(=O)C1	–[11 µM]	0.159µM	3.98µM	–[7.6 µM]	–[11.4 µM]
NCCCC(N)CC(=O)NCC1NC(=O)C(CO)NC(=O)C(N)CNC(=O)C(C2CCN=C(N)N2)NC(=O)/C(=C\NC(N)=O)NC1=O (stereo not drawn)	·	–	·	·	·
CCNc1nc(Cl)nc(NC(C)C)n1	–	–	–	7.9µM	–
Cc1ccc(NC(=O)CN2C(=O)CN=C(c3ccccc3)c3ccccc32)c(C)c1	·	·	–	·	·
CS(=O)c1ccc(-c2nc(-c3ccc(F)cc3)c(-c3ccncc3)[nH]2)cc1 (stereo not drawn)	–	?	–	?	?
CCn1nc(-c2cccs2)nc2c(=O)n(C)c(=O)nc1-2	1.58µM	–	?	?	–	Hsp90-TPR2A inh=+
O=C(c1ccc2nc(-c3ccco3)c(-c3ccco3)nc2c1)N1CCC2(CC1)OCCO2	–	4µM	–	?	–
COc1cc2c(cc1OC)[C@@]13CCN4C=C5CCO[C@H]6CC(=O)N2[C@@H]1[C@@H]6[C@H]5C[C@H]43	–[11 µM]	–[11.4 µM]	–[11.4 µM]	–[7.6 µM]	–[11.4 µM]
COc1nc(C)nc(Cl)c1NC1=NCCN1	–	?	–	–	–
CC1=C[C@@H]2c3cccc4[nH]cc(c34)C[C@H]2N(C)C1	–	·	–	–	–
CCCCCn1c(N)c(C(=O)NCCN2CCOCC2)c2nc3ccccc3nc21	?	–	?	?	–
O=C(Nc1ccc2c(c1)OCO2)c1cn(Cc2ccc(F)cc2)nn1	–	–	–	–	13µM
N[C@@H](Cc1cc(O)c(O)cc1O)C(=O)O	7.94µM	?	–	–	25.1µM
Oc1ccc(Cl)cc1Cc1cc(Cl)ccc1O	–	13µM	?	?	–
O=C(OCC#CCSc1nnc(-c2ccccc2)o1)c1ccco1	–	25.1µM	–	–	–
CC(C)=CCCC1(C)C=Cc2c(O)c3c(c(CC=C(C)C)c2O1)OC12C(=CC4CC1C(C)(C)OC2(C/C=C(/C)C(=O)O)C4=O)C3=O (stereo not drawn)	·	16µM	·	·	·
C[C@@H](Cc1ccc2c(c1)OC(C(=O)O)(C(=O)O)O2)NC[C@H](O)c1cccc(Cl)c1	–	–	–	–	–
COc1cc2c(cc1OC)-c1c(O)c(OC)cc3c1[C@@H](C2)N(C)CC3	?	·	–[11.4 µM]	?	32µM
CCC(=NC1CC1)c1c(O)n(C2CCCCC2)c(=O)[nH]c1=O	–	–	–	10µM	–
CN1CCC[C@@H]1c1cccnc1.O=C(O)c1ccccc1O.O=C([OH2+])c1ccccc1O.O=C([OH2+])c1ccccc1O.O=C([OH2+])c1ccccc1O.[Mn]	–[11 µM]	–[11.4 µM]	–[11.4 µM]	–[7.6 µM]	–[11.4 µM]
CN(C)c1ccc(N(C)C)cc1	–	?	–	–	–
O=S(=O)(O)/C(=C\c1ccccc1)c1ccccc1 (tested in a mixture with another compound)	–[11 µM]	–[11.4 µM]	–[11.4 µM]	4µM	–[11.4 µM]
C(=NCCN1CCOCC1)=NC1CCCCC1	–[11 µM]	–[11.4 µM]	–[11.4 µM]	–[7.6 µM]	–[11.4 µM]
SMILES	Hsp90 Hop PPI	ALOX15 inhib	IkB signaling	CRE-bla Fsk	Tau fil binding	others
C[C@@]12Cc3cnc(-c4ccccc4)nc3C[C@@H]1CC[C@@H]1[C@H]3CC[C@@](C)(O)[C@]3(C)CC[C@@H]12	–[11 µM]	–[11.4 µM]	–[11.4 µM]	–[7.6 µM]	–[11.4 µM]
CCCCCCC[n+]1ccc(-c2cc[n+](CCCCCCC)cc2)cc1	–	–	–	–	16µM
Cc1ccccc1C1=NCC(=O)N(CC(=O)NCc2ccco2)c2sc3c(c21)CCCC3	–	25.1µM	?	–	–
CCC1C(=O)OCC1Cc1cncn1C (stereo not drawn)	–	–	–	–	40µM
Cc1o[nH]c(=O)c1C[C@@H](N)C(=O)O	–	–	–	–	?
O=[N+]([O-])c1cccc2ccccc12	–	–	–	–	–
Cn1nc(Cc2ccccc2)nc2c(=O)n(C)c(=O)nc1-2	·	·	·	·	·	Hsp90-TPR2A inh=+
COc1ccc(C(O)P(=O)(OC2CCCCC2)c2ccc(N(C)C)cc2)cc1OC (stereo not drawn)	–	?	–	?	?

Source: PubChem BioAssay (National Center for Advancing Translational Sciences (NCATS))
